From article PMC11062922 (Nature Chemical Biology, 2023)
Like-named read-outs stand apart in the source and are kept apart here.

Tests used:
Parameters in all cases: species or system human, MV4-11 + K-562 + COLO205 + SK-N-BE2 + OVCAR-8
[1] = tested on: AURKB; settings: read-out: apparent Kd, n = 1
[2] = tested on: BTK; settings: read-out: apparent Kd, n = 1
[3] = tested on: CDC42BPB; settings: read-out: apparent Kd, n = 1
[4] = tested on: EPHB1; settings: read-out: apparent Kd, n = 1
[5] = tested on: LCK; settings: read-out: apparent Kd, n = 1
[6] = tested on: NUAK2; settings: read-out: apparent Kd, n = 1
[7] = tested on: PAK6; settings: read-out: apparent Kd, n = 1
[8] = tested on: RPS6KB1; settings: read-out: apparent Kd, n = 1
[9] = tested on: PRKAA2; settings: read-out: apparent Kd, n = 1
[10] = tested on: RIPK2; settings: read-out: apparent Kd, n = 1
[11] = tested on: RPS6KA3; settings: read-out: apparent Kd, n = 1
[12] = tested on: ACVR1B; settings: read-out: apparent Kd, n = 1
[13] = tested on: IRAK3; settings: read-out: apparent Kd; compound concentrations:100 nM and 1000 nM (sheet 'Samples'); n = 1
[14] = tested on: TTK; settings: read-out: apparent Kd; compound concentrations:100 nM and 1000 nM (sheet 'Samples'); n = 1
[15] = tested on: MAPK14; settings: read-out: apparent Kd, n = 1
[16] = tested on: MAP3K11; settings: read-out: apparent Kd; compound concentrations:100 nM and 1000 nM (sheet 'Samples'); n = 1
[17] = tested on: PRKCA; settings: read-out: apparent Kd; compound concentrations:100 nM and 1000 nM (sheet 'Samples'); n = 1
[18] = tested on: BUB1; settings: read-out: apparent Kd, compound concentrations: 100 nM and 1000 nM (sheet 'Samples'), n = 1
[19] = compound concentrations:100 nM and 1000 nM (sheet 'Samples')

How did the potency estimated from few doses ([1]; compound concentrations: 100 nM and 1000 nM (sheet 'Samples'), CATDS: 1.11325754696811E-2) turn out when CN(c1ccc(NC(=O)Nc2cccc(Cl)c2)cc1)c1ccnc(N)n1.Cl [GW830707A] was run?
The potency estimated from few doses was 1010 nM.

And the potency estimated from few doses ([2]; compound concentrations: 100 nM and 1000 nM (sheet 'Samples'), CATDS: 1.93862363831281E-2)?
The potency estimated from few doses was 58.1 nM.

What about the potency estimated from few doses ([3]; compound concentrations: 100 nM and 1000 nM (sheet 'Samples'), CATDS: 1.55962433330884E-2) of the same compound?
The potency estimated from few doses was 126 nM.

And the potency estimated from few doses ([4]; compound concentrations: 100 nM and 1000 nM (sheet 'Samples'), CATDS: 2.4630351484746099E-2)?
Its potency estimated from few doses is 31.2 nM.

And the potency estimated from few doses ([5]; compound concentrations: 100 nM and 1000 nM (sheet 'Samples'), CATDS: 1.1469376819807401E-2)?
Its potency estimated from few doses is 788 nM.

What about the potency estimated from few doses ([6]; compound concentrations: 100 nM and 1000 nM (sheet 'Samples'), CATDS: 1.08459098062964E-2) of the same compound?
The potency estimated from few doses was 1270 nM.

And the potency estimated from few doses ([7]; compound concentrations: 100 nM and 1000 nM (sheet 'Samples'), CATDS: 1.07398015427933E-2)?
The potency estimated from few doses was 1390 nM.

What about the potency estimated from few doses ([8]; compound concentrations: 100 nM and 1000 nM (sheet 'Samples'), CATDS: 1.09553659906664E-2) of the same compound?
The potency estimated from few doses was 1160 nM.

Which potency estimated from few doses ([1]; compound concentrations: 100 nM and 1000 nM (sheet 'Samples'), CATDS: 1.17744273258488E-2) does the source give for Clc1cc(Cl)cc(Nc2ccnc(Nc3cc(Cl)cc(Cl)c3)n2)c1 [GSK175726A] here?
The potency estimated from few doses was 461 nM.

And the potency estimated from few doses ([2]; compound concentrations: 100 nM and 1000 nM (sheet 'Samples'), CATDS: 2.6199359146872301E-2)?
Its potency estimated from few doses is 82.1 nM.

And the potency estimated from few doses ([4]; compound concentrations: 100 nM and 1000 nM (sheet 'Samples'), CATDS: 3.1891027827673897E-2)?
Its potency estimated from few doses is 60 nM.

And the potency estimated from few doses ([5]; compound concentrations: 100 nM and 1000 nM (sheet 'Samples'), CATDS: 2.0638344047220501E-2)?
The potency estimated from few doses was 125 nM.

And the potency estimated from few doses ([7]; compound concentrations: 100 nM and 1000 nM (sheet 'Samples'), CATDS: 9.3443297736164402E-3)?
The potency estimated from few doses was 1060 nM.

What about the potency estimated from few doses ([9]; compound concentrations: 100 nM and 1000 nM (sheet 'Samples'), CATDS: 1.07442997812795E-2) of the same compound?
The potency estimated from few doses was 618 nM.

And the potency estimated from few doses ([10]; compound concentrations: 100 nM and 1000 nM (sheet 'Samples'), CATDS: 1.18071418274956E-2)?
Its potency estimated from few doses is 457 nM.

And the potency estimated from few doses ([11]; compound concentrations: 100 nM and 1000 nM (sheet 'Samples'), CATDS: 8.5170276758985107E-3)?
The potency estimated from few doses was 1660 nM.

What does the source list for CN1C[C@@H]2Cn3c(c(C4=C(c5cn(C)c6ccccc56)C(=O)NC4=O)c4ccccc43)C[C@H]2C1.Cl [RO0320234-001]?
potency estimated from few doses [1, 19]: 444 nM; potency estimated from few doses [2, 19]: 86.7 nM; potency estimated from few doses [4, 19]: 10.4 nM; potency estimated from few doses [5, 19]: 134 nM; potency estimated from few doses [6, 19]: 843 nM; potency estimated from few doses [7, 19]: 111 nM; potency estimated from few doses [9, 19]: 448 nM; potency estimated from few doses [10, 19]: 407 nM; potency estimated from few doses [11, 19]: 2100 nM; potency estimated from few doses [8, 19]: 86.4 nM

What does the source list for CNC(=O)c1ccccc1Nc1nc(Nc2ccc(N3CCOCC3)cc2)ncc1Cl.Cl [GSK1576028A]?
potency estimated from few doses [12, 19]: 243 nM; potency estimated from few doses [1, 19]: 55 nM; potency estimated from few doses [2, 19]: 256 nM; potency estimated from few doses [13]: 3.81 nM; potency estimated from few doses [5, 19]: 234 nM; potency estimated from few doses [6, 19]: 1370 nM; potency estimated from few doses [9, 19]: 688 nM; potency estimated from few doses [11, 19]: 549 nM; potency estimated from few doses [14]: 2100 nM

Which potency estimated from few doses [12, 19] does the source give for Cc1ccc2c(-c3ccncc3)c(-c3ccc(F)cc3)nn2c1.Cl [GW461484A] here?
Its potency estimated from few doses is 696 nM.

What about the potency estimated from few doses [2, 19] of the same compound?
The potency estimated from few doses was 801 nM.

What about the potency estimated from few doses [4, 19] of the same compound?
Its potency estimated from few doses is 384 nM.

And the potency estimated from few doses [5, 19]?
The potency estimated from few doses was 730 nM.

And the potency estimated from few doses [15, 19]?
Its potency estimated from few doses is 465 nM.

What about the potency estimated from few doses [9, 19] of the same compound?
Its potency estimated from few doses is 1840 nM.

And the potency estimated from few doses [11, 19]?
The potency estimated from few doses was 1950 nM.

What does the source list for NCCNS(=O)(=O)c1ccc(-c2ccnc3[nH]ccc23)cc1 [GSK977617A]?
potency estimated from few doses [2, 19]: 642 nM; potency estimated from few doses [3, 19]: 1700 nM; potency estimated from few doses [4, 19]: 463 nM; potency estimated from few doses [5, 19]: 515 nM; potency estimated from few doses [16]: 1370 nM; potency estimated from few doses [7, 19]: 1310 nM; potency estimated from few doses [9, 19]: 721 nM; potency estimated from few doses [17]: 1270 nM; potency estimated from few doses [10, 19]: 974 nM

Fc1ccc(-c2c(-c3ccncc3)[nH]c3cccnc23)cc1 [RO1153853-000] was tested. Which potency estimated from few doses ([12]; compound concentrations: 100 nM and 1000 nM (sheet 'Samples'), CATDS: 6.54692284622726E-2) did it give?
Its potency estimated from few doses is 700 nM.

What about the potency estimated from few doses ([18]; CATDS: 4.9666048128405298E-2) of the same compound?
Its potency estimated from few doses is 1690 nM.

What about the potency estimated from few doses ([15]; compound concentrations: 100 nM and 1000 nM (sheet 'Samples'), CATDS: 9.4137479402045199E-2) of the same compound?
Its potency estimated from few doses is 308 nM.

And the potency estimated from few doses ([10]; compound concentrations: 100 nM and 1000 nM (sheet 'Samples'), CATDS: 7.5197956220231496E-2)?
Its potency estimated from few doses is 498 nM.

Cl.ON=C1CCc2cc(-c3nc(C4CCNCC4)[nH]c3-c3ccncc3)ccc21 [SB-614067-R] was tested. Which potency estimated from few doses [12, 19] did it give?
Its potency estimated from few doses is 846 nM.

And the potency estimated from few doses [15, 19]?
Its potency estimated from few doses is 1160 nM.

And the potency estimated from few doses [10, 19]?
Its potency estimated from few doses is 320 nM.

Which potency estimated from few doses ([12]; compound concentrations: 100 nM and 1000 nM (sheet 'Samples'), CATDS: 3.5352360337843801E-2) does the source give for CCn1c(-c2nonc2N)nc2c(-c3ccccc3)ncc(OCCCN)c21.CCn1c(-c2nonc2N)nc2c(-c3ccccc3)ncc(OCCCN)c21.O=C(O)C(F)(F)F.O=C(O)C(F)(F)F [GSK260205A] here?
Its potency estimated from few doses is 755 nM.

And the potency estimated from few doses ([18]; CATDS: 0.117322615111941)?
Its potency estimated from few doses is 59 nM.

And the potency estimated from few doses ([15]; compound concentrations: 100 nM and 1000 nM (sheet 'Samples'), CATDS: 4.1756268177550598E-2)?
The potency estimated from few doses was 478 nM.

Which potency estimated from few doses ([2]; compound concentrations: 100 nM and 1000 nM (sheet 'Samples'), CATDS: 1.2670518401124599E-2) does the source give for Cl.Nc1c(C(=O)c2cccc(C#CCN3CCCCC3)c2)cnn1-c1ccc(F)cc1 [RO1154461-001] here?
Its potency estimated from few doses is 863 nM.

What about the potency estimated from few doses ([18]; CATDS: 1.00986377445768E-2) of the same compound?
Its potency estimated from few doses is 1860 nM.

And the potency estimated from few doses ([4]; compound concentrations: 100 nM and 1000 nM (sheet 'Samples'), CATDS: 2.02427776556733E-2)?
The potency estimated from few doses was 292 nM.

And the potency estimated from few doses ([5]; compound concentrations: 100 nM and 1000 nM (sheet 'Samples'), CATDS: 1.3782974497271E-2)?
The potency estimated from few doses was 687 nM.

What about the potency estimated from few doses ([6]; compound concentrations: 100 nM and 1000 nM (sheet 'Samples'), CATDS: 1.07977981674066E-2) of the same compound?
Its potency estimated from few doses is 1430 nM.

What about the potency estimated from few doses ([7]; compound concentrations: 100 nM and 1000 nM (sheet 'Samples'), CATDS: 1.2359364494815299E-2) of the same compound?
The potency estimated from few doses was 927 nM.

What about the potency estimated from few doses ([9]; compound concentrations: 100 nM and 1000 nM (sheet 'Samples'), CATDS: 1.20335296051875E-2) of the same compound?
The potency estimated from few doses was 1000 nM.

What about the potency estimated from few doses ([10]; compound concentrations: 100 nM and 1000 nM (sheet 'Samples'), CATDS: 1.2186963927709901E-2) of the same compound?
The potency estimated from few doses was 966 nM.

What does the source list for Cc1cccc(Nc2nc(N[C@H]3CCCC[C@H]3N)ncc2C(N)=O)c1.Cl [GSK986310C]?
potency estimated from few doses [16]: 1800 nM; potency estimated from few doses [17]: 1130 nM
